Laboratory results as given in PubChem BioAssay (NCATS).
Results filed as inconclusive are left out. Where a call stands in place of a potency, no number is given. Calls of active or inactive are those of the source. Calls follow the shape of the dose curve; as a rule, active = well fitted curve in the direction sought with a large enough effect; inconclusive = small, poorly fitted or top-dose-only effect, or another doubt; inactive = no such curve, though single readings can be large; an effect the other way counts as inactive or inconclusive.

Experiments:
[1] = molecular target: Tyrosine-protein kinase Yes (Homo sapiens) (UniProt P07947); test: qHTS for small molecule inhibitors of Yes1 kinase: Primary Screen (AID 686947); conditions: Yes1 kinase biochemical qHTS inhibition; series mostly up to 76.9 µM; also: nearly all actives have a fitted effect of over 60% in size; also: potency is read from the fitted curve at half-maximal effect
Chain of Tyrosine-protein kinase Yes (Homo sapiens) (P07947 whole entry, looked up): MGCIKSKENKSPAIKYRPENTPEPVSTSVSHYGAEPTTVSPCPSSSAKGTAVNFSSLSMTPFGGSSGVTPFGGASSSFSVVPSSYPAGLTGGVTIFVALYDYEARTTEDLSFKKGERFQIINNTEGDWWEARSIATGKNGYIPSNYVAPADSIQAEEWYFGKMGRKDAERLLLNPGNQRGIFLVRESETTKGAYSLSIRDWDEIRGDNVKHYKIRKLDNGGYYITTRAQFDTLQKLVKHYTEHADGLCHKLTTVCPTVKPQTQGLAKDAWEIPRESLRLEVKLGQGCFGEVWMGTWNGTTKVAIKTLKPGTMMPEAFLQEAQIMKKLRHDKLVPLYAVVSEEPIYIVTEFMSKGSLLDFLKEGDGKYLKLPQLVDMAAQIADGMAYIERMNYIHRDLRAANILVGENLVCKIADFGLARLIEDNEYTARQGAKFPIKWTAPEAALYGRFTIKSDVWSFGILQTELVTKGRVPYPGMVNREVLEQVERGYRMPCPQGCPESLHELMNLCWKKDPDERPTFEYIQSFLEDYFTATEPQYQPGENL
Procedure, shortened: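 Yes1 (4 nM) preincubated 20 min with compound, then 60 min room-temperature reaction with 0.1 mM ATP and 0.3 mg/mL poly(E4Y) in pH 7.5 Tris, 10 mM MgCl2. ADP measured by ADP-Glo luminescence, normalised to enzyme/no-enzyme controls.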

[2] = qHTS for small molecule inhibitors of Yes1 kinase: Counter Assay (AID 686950); conditions: series mostly up to 76.9 µM;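 also: no kinase present so only ADP-Glo detection of a fixed ADP amount is tested; luminescence from ADP-Glo reporting ADP in a fixed ATP and ADP mixture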
Procedure, shortened: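 Enzyme-free detection counter-screen: compounds preincubated 20 min in buffer, then 0.08 mM ATP plus 0.02 mM ADP added for 60 min at room temperature; ADP-Glo luminescence. Buffer 50 mM Tris pH 7.5, 10 mM MgCl2, 150 mM NaCl; normalized to ATP+ADP and ATP-only controls.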

[3] = molecular target: Arylsulfatase A (Homo sapiens) (UniProt P15289); test: qHTS screen for enhancers of Arylsulfatase A (ASA1): LOPAC Validation Assay (AID 720538); conditions: ASA enzyme activity, LOPAC qHTS enhancer assay; at 57.5 µM (top of the series)
Chain of Arylsulfatase A (Homo sapiens) (P15289 whole entry, looked up): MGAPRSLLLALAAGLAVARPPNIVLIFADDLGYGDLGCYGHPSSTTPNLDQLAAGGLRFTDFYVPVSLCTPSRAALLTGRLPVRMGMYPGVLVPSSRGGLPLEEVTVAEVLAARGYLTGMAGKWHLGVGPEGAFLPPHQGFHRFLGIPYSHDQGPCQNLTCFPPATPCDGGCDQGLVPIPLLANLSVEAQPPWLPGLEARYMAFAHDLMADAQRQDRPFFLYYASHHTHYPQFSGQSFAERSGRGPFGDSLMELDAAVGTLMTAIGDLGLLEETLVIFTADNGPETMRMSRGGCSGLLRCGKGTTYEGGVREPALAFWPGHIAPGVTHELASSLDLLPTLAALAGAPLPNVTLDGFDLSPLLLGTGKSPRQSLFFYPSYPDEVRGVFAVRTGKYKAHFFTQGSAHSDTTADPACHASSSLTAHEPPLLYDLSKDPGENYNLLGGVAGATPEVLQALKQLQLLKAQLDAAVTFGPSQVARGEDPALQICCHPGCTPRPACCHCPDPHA
Procedure, shortened: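 Read-out: fluorescence at Ex=525/Em=598 nm after 1N NaOH final stop. Patient fibroblasts carrying ASA-I179S had 48h compound exposure, then 14h room-temperature pNCS hydrolysis (0.5mM final) in lysis buffer. Signal increase = enhanced activity.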

[4] = qHTS for compounds that reverse cellular toxicity of Amyloid beta (A-beta) peptide in yeast: LOPAC Validation Assay (AID 720559); conditions: yeast expressing A-beta; series mostly up to 46.1 µM
Procedure, shortened: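 OD600 growth readout after 48 hr at 30 C; A-beta-toxic yeast plus pinned compounds in medium. Normalization: DMSO = negative, equimolar FeCl3 + clioquinol = positive.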

[5] = qHTS for Activators of Parkin Expression: LOPAC Validation Assay (NLuc Reporter) (AID 720572); conditions: Parkin promoter NanoLuc reporter cells, luminescence, percent of positive control, DMSO as zero; series mostly up to 46.1 µM
Procedure, shortened: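 Neuronal cells with a Parkin promoter-driven FLuc/NLuc coincidence reporter were treated 24 h at 37 C in 7-point dose response (LOPAC). NLuc luminescence read after FLuc; signals normalized to DMSO and positive control (100%).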

[6] = qHTS for Activators of Parkin Expression: LOPAC Validation Assay (FLuc Reporter) (AID 720573); conditions: Cell line, PRKN promoter firefly luciferase reporter, vehicle wells = 0, positive control = 100%; series mostly up to 46.1 µM
Procedure, shortened: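 FLuc luminescence read-out from a neuronal line expressing a Parkin-promoter-driven coincidence reporter. Cells treated 24 h at 37 C, 5% CO2 with compounds at 7 concentrations; signal increase normalized to DMSO and positive control.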

For COc1ccc(CCN(C)CCCOc2ccc(S(=O)(=O)c3[nH]c4ccccc4c3C(C)C)cc2)cc1OC, which Potency [1] is on record?
The Potency was “inactive”.

And the outcome [2]?
Its outcome is “inactive”.

For CC(C)Oc1cc(Nc2nc(N[C@@H](C)c3ccc(F)cn3)ncc2Cl)[nH]n1, which Potency [1] is on record?
The Potency was 6.1 nM (active).

And the outcome [2]?
The outcome was “inactive”.

For CCCCCCCCCCCCCC(=O)N[C@H](CO)[C@H](O)c1ccc([N+](=O)[O-])cc1, which Potency [1] is on record?
The Potency was “inactive”.

What about the outcome [2] of the same molecule?
Its outcome is “inactive”.

For Cc1ccc(C(=O)N(CCCN)[C@@H](c2nc3cc(Cl)ccc3c(=O)n2Cc2ccccc2)C(C)C)cc1, which Potency [1] is on record?
The Potency was “inactive”.

And the outcome [2]?
The outcome was “inactive”.

With O=C(O)Cc1cccc(OCCCN(Cc2cccc(C(F)(F)F)c2Cl)CC(c2ccccc2)c2ccccc2)c1 as the molecule, how does the outcome [2] read?
The outcome was “inactive”.

With CC(=O)Nc1cccc(-n2c(=O)n(C3CC3)c(=O)c3c(Nc4ccc(I)cc4F)n(C)c(=O)c(C)c32)c1 as the molecule, how does the Potency [1] read?
The Potency was “inactive”.

What about the outcome [2] of the same molecule?
The outcome was “inactive”.

Which outcome [2] does the source give for O=C(Nc1ccc(OC(F)(F)F)cc1)c1sccc1NCc1ccnc2ccccc12 here?
Its outcome is “inactive”.

For C[C@H]1O[C@@H](n2cc(F)c(=O)[nH]c2=O)[C@H](O)[C@H]1O, which outcome [3] is on record?
The outcome was “inactive; inhibitor; fitted 8.4921 uM”.

What about the outcome [4] of the same molecule?
The outcome was “inactive”.

And the outcome [5]?
The outcome was “inactive”.

What about the outcome [6] of the same molecule?
Its outcome is “inactive”.

With CCNC(=O)c1noc(-c2cc(C(C)C)c(O)cc2O)c1-c1ccc(CN2CCOCC2)cc1 as the molecule, how does the outcome [2] read?
The outcome was “inactive”.

Which results are given for CCOC(=O)[C@@H](N)CCC(=O)N[C@@H](CSCc1ccccc1)C(=O)N[C@@H](C(=O)OCC)c1ccccc1?
Potency [1]: inactive; outcome [2]: inactive

For CCN(CC)CCCCNc1nc2cc(Cl)c(Cl)cc2nc1-c1ccc(-c2cccs2)s1, which outcome [2] is on record?
The outcome was “inactive”.

Which Potency [1] does the source give for COc1cc2c(cc1OC)CC(=O)N(CCCN(C)C[C@H]1Cc3cc(OC)c(OC)cc31)CC2 here?
The Potency was “inactive”.

What about the outcome [2] of the same molecule?
Its outcome is “inactive”.

For CN(C)CCN(C)C(=O)c1ccc(NC(=O)Nc2ccc(-c3nc(N4CCOCC4)c4ccn(CC(F)(F)F)c4n3)cc2)cc1, which outcome [2] is on record?
The outcome was “inactive”.

Which results are given for CNC(=O)c1cc(COc2nnc(Nc3ccc(Cl)cc3)c3ccoc23)ccn1?
Potency [1]: inactive; outcome [2]: inactive

Which Potency [1] does the source give for NC(=O)c1ccc(N(C(N)=O)c2c(F)cccc2F)nc1-c1ccc(F)cc1F here?
The Potency was “inactive”.

And the outcome [2]?
Its outcome is “inactive”.

For CN(C)CCOc1ccc(-c2nc(-c3ccc4c(c3)CCC4=NO)c(-c3ccncc3)[nH]2)cc1, which outcome [2] is on record?
The outcome was “inactive”.

For CC(=O)NCCC(=O)N[C@@H](CCC(N)=O)C(=O)N[C@@H](CO)C(=O)N[C@@H](CCC(N)=O)C(=O)N[C@@H](CCC(N)=O)C(=O)N[C@H](C(=O)N[C@@H](Cc1ccccc1)C(=O)N[C@]1(C)CCCCCCC=CCCC[C@@](C)(C(=O)N[C@@H](CCC(N)=O)C(=O)N[C@@H](CC(N)=O)C(N)=O)NC(=O)[C@H](CC(C)C)NC(=O)[C@H](CC(C)C)NC(=O)[C@@H](CCCNC(=N)N)NC(=O)[C@H](Cc2c[nH]c3ccccc23)NC(=O)[C@H](CC(C)C)NC(=O)[C@H](CC(N)=O)NC1=O)[C@H](C)O, which outcome [2] is on record?
Its outcome is “inactive”.

What does the source list for COc1ccc2c(c1)CC[C@H]1[C@@H]2CC[C@]2(C)[C@@H](NCCCCCCN3C(=O)C=CC3=O)CC[C@H]12?
Potency [1]: inactive; outcome [2]: inactive

What does the source list for COc1cc2nccc(Oc3ccc(NC(=O)Nc4cc(C)on4)c(Cl)c3)c2cc1OC?
Potency [1]: 772 nM (active); outcome [2]: inactive

With O=C(Nc1cccc(Cl)c1)Nc1ncc(CCNc2ncnc3ccsc23)s1 as the molecule, how does the Potency [1] read?
Its Potency is “inactive”.

And the outcome [2]?
The outcome was “inactive”.
